We go through five compounds from PubChem BioAssay (NCATS).

The nature of test [1]: qHTS profiling for inhibitors of Plasmodium falciparum (DD2) proliferation (AID 743323). The note with it: lower = more inhibition; at 28.7 µM (top of the series). A digest of the protocol: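 SYBR Green fluorescence (ex 485, em 535 nm) of lysed cultures gives parasite DNA content; wells normalized to artemisinin (0.29 uM) and DMSO controls. Infected red cells: 0.3% parasitemia, 2.5% hematocrit, 72 h, 37 C.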
For orientation: qHTS replaces the single test concentration by a dilution series.

Test [2] can be described thus: qHTS profiling of the MIPE4 collection as inhibitors of Plasmodium falciparum (3D7) proliferation (AID 743344).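 Further: scaled between DMSO vehicle wells and 0.29 µM artemisinin as full inhibition.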 The note with it: P. falciparum 3D7 in erythrocytes, SYBR Green DNA fluorescence, 72 h; at 28.5 µM (top of the series) unless noted. The method in brief: (§1)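 Parasite DNA was quantified by SYBR Green I fluorescence (ex 485, em 535 nm) after overnight lysis in saponin/Triton buffer at room temperature. Cultures at 0.3% parasitemia and 2.5% hematocrit were first exposed to compound for 72 h at 37 C; signals were normalised to artemisinin (0.29 uM) and vehicle wells.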

A short description of test [3]: qHTS profiling of the MIPE4 collection as inhibitors of Plasmodium falciparum (DD2) proliferation (AID 743345). Conditions: P. falciparum Dd2 in erythrocytes, SYBR Green DNA, 72 h; at 28.5 µM (top of the series) unless noted. The method in brief:
as §1

Test [4] in a line: qHTS profiling of the MIPE4 collection as inhibitors of Plasmodium falciparum (DD2) proliferation (Rep 2) (AID 743346). The note with it: P. falciparum Dd2 in erythrocytes, SYBR Green DNA, 72 h; at 28.5 µM (top of the series) unless noted. The method in brief: as §1
The nature of test [5]: qHTS profiling of the MIPE4 collection as inhibitors of Plasmodium falciparum (HB3) proliferation (AID 743347).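 Further: plate controls were DMSO vehicle wells for no effect and artemisinin wells for full effect.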 Conditions: P. falciparum HB3 in erythrocytes, SYBR Green DNA, 72 h; at 28.5 µM (top of the series) unless noted. The method in brief: as §1
Test [6] is described as follows: High-throughput drug toxicity screening in the BPDCN cell line Cal-1 (AID 1224825).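 Further: cells exposed to compounds for 48 h.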 The note with it: Cal-1 BPDCN cell viability, qHTS; at 45.8 µM (top of the series) unless noted. A digest of the protocol: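 Percent activity derived from CellTiter-Glo luminescence, scaling DMSO to 100% and 9.2 uM final bortezomib to 0%. BPDCN Cal-1 cells (500/well, RPMI plus 10% FBS) incubated with compounds 48 hours at 37C before reading.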

The nature of test [7]: qHTS profiling for inhibitors of Plasmodium falciparum (HB3) proliferation (AID 743324).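 Further: 100% = DMSO vehicle wells and 0% = artemisinin-treated control wells.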 Conditions: Plasmodium falciparum HB3 blood-stage proliferation; at 28.7 µM (top of the series). The method in brief: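 SYBR Green fluorescence (485 ex/535 em) of lysed cultures, incubated overnight at room temperature in the dark, quantifies parasite DNA. Infected erythrocytes at 0.3% parasitemia and 2.5% hematocrit were exposed 72 h; values normalized to DMSO and 0.29 uM artemisinin controls.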

Test [8] can be described thus: qHTS profiling for inhibitors of Plasmodium falciparum (3D7) proliferation (AID 743322).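 Further: infected erythrocytes exposed to compound for 72 h before lysis; 100% = DMSO vehicle wells and 0% = 0.29 µM artemisinin.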 Conditions: P. falciparum 3D7 proliferation; at 28.7 µM (top of the series). A digest of the protocol:
as §1

In the case of `COc1cc(=C2C=c3ccccc3=N2)[nH]c1=Cc1[nH]c(C)cc1C`, the activity, percent of control in test [1] was determined as 1.12%. For the same compound, in test [2], the parasite growth, % of DMSO control is 4.63%. For the same compound, in test [3], the parasite growth remaining, % of DMSO control (lower = more inhibition) turned out to be 7.38%. Also, the parasite growth, % of control (lower = inhibition) in test [4] worked out at 15.9%. In test [5], this compound had a growth, % of control of 5.2%. In addition, the viability (% of control) in test [6] turned out to be 3.02%.

Turning to `COc1cc(C)c(Sc2cnc(NC(=O)c3ccc(CNC(C)C(C)C)cc3)s2)cc1C(=O)N1CCN(C(C)=O)CC1` (centres undefined), the parasite growth, % of DMSO control in test [2] was 16.2%. For the same compound, the parasite growth remaining, % of DMSO control (lower = more inhibition) in test [3] is 16%. This compound registered a parasite growth, % of control (lower = inhibition) in test [4] of 18.9%. The compound further gave a growth, % of control in test [5] of 4.37%. The compound also came in with a viability (% of control) in test [6] of 6.82%.

In turn, `CNC(=O)c1cc(Oc2ccc(NC(=O)Nc3cc(C(C)(C)C)nn3-c3ccc4ncccc4c3)c(F)c2)ccn1` gave an activity, percent of control in test [1] of 73.3%. The compound also gave a remaining proliferation (% of control), lower = more inhibition in test [7] of 24.1%. The compound also returned a parasite growth, % of DMSO control in test [2] of 5.7%. The same compound registered a parasite growth remaining, % of DMSO control (lower = more inhibition) in test [3] of 15.5%. The compound further came in with a parasite growth, % of control (lower = inhibition) in test [4] of 10.2%. The same compound gave a growth, % of control in test [5] of 9.48%. The same compound gave a viability (% of control) in test [6] of 7%.

With `CNC(=O)c1nn(C)c2c1C(C)(C)Cc1cnc(Nc3ccc(N4CCN(C)CC4)cc3)nc1-2`, the parasite growth, % of DMSO control in test [2] worked out at 6.38%. The same compound registered a parasite growth remaining, % of DMSO control (lower = more inhibition) in test [3] of 11.1%. The parasite growth, % of control (lower = inhibition) in test [4] turned out to be 6.77%. For the same compound, in test [6], the viability (% of control) was found to be 3.8%.

Regarding `c1cc(-c2cnn3cc(-c4ccc(OCCN5CCCCC5)cc4)cnc23)ccn1`, the remaining parasite growth % (stronger effect = lower value) in test [8] amounted to 6.04%. In test [1], this compound came in with an activity, percent of control of 13.9%. The compound further displayed a parasite growth, % of DMSO control in test [2] of 4.66%. This compound came in with a parasite growth remaining, % of DMSO control (lower = more inhibition) in test [3] of 6.66%. The compound also had a parasite growth, % of control (lower = inhibition) in test [4] of 10.1%. Moreover, the growth, % of control in test [5] worked out at 4.45%. Also, the viability (% of control) in test [6] was found to be 3.8%.
